Measured values taken from PubChem BioAssay.
The source made the active and inactive calls.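 Rule for the calls, unless noted: active = viability loss from added drug above about 55%, and viability with drug at most 40%, in both replicates (limit read from the data, passing the limit was not always enough); inconclusive = both conditions met in only one replicate; inactive = neither replicate meets both conditions.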

Tests used:
[1] = SK-BR-3 cell growth inhibitors, pilot screen, 24 h, human (AID 572;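 active = viability at or below 10% of carrier control in both of two separate runs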;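 note: compound exposure lasted between 18 and 24 h rather than exactly 24 h; 100% = carrier-treated control wells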); settings: SK-BR-3 viability, CellTiter-Glo luminescence, at 10 µM, stronger effect = lower value
[2] = growth inhibitors of H69AR lung tumor, primary screen, human, duplicate replicates (AID 580;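 active = viability at or under a set limit in both replicates, limit being median viability minus 3 SD, cut at about 48% in these data, passing the limit was not always enough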;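 note: 100% = mean luminescence of untreated wells and 0% = no signal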); settings: H69AR lung tumor cells viability, ATP luminescence, 72 h; at 10 µM; stronger effect = lower value
[3] = reversal of MRP1-mediated doxorubicin resistance, pilot screen, H69AR cells, doxorubicin co-treatment (AID 601); settings: CellTiter-Glo, 72 h, at 10 µM; for differential viability (reversal): stronger effect = higher value
[4] = 384-well plate pilot, post-Golgi transport modulator project, inhibition of yeast transport mutant growth (AID 636; in the data active = inhibition above about 31%); settings: absorbance 615 nm, about 18 h, stronger effect = higher value
[5] = growth suppression of yeast trafficking mutant, preliminary HTS, modulators of trafficking downstream of Golgi apparatus project, 1536-format plate, OD 615 nm (AID 637; in the data active = inhibition above about 30%); settings: yeast transport mutant growth, absorbance 615 nm, 18 h; stronger effect = higher value
[6] = HUVEC growth inhibition – cell-based, human, primary screen (AID 575;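 active = viability at or below 30% in both replicate assays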;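 note: 100% = median of untreated cell wells with 0.1% DMSO on each plate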); settings: HUVEC proliferation, CellTiter-Glo luminescence, 72 h; at 10 µM; stronger effect = lower value
[7] = H69AR cells + 2 uM doxorubicin, measured here: viability with 2 uM doxorubicin, stronger effect = lower value
[8] = H69AR cells, compound alone cytotoxicity

| SMILES | viability [1] | viability [2] | differential viability (reversal) ([3]; H69AR cells + 2 uM doxorubicin) | viability [3, 7] [%] | viability [3, 8] [%] | inhibition [4] | inhibition [5] | viability [6] |
| --- | --- | --- | --- | --- | --- | --- | --- | --- |
| CO[C@H]1C[C@@H]2CC[C@@H](C)[C@@](O)(O2)C(=O)C(=O)N2CCCC[C@H]2C(=O)O[C@H]([C@H](C)C[C@@H]2CC[C@@H](O)[C@H](OC)C2)CC(=O)[C@H](C)C=C(C)[C@@H](O)[C@@H](OC)C(=O)[C@H](C)C[C@H](C)C=CC=CC=C1C | 113% (inactive) | 67.1% (inactive) | 1.46% (inactive) | 65.7 | 67.1 | 93.6% (active) | 82.2% (active) |  |
| COc1ccc(Br)cc1-c1noc(-c2ccccc2)n1 | 99% (inactive) | 78.5% (inactive) | -0.585% (inactive) | 79.1 | 78.5 | -3.87% (inactive) | -4.36% (inactive) |  |
| CCCCn1c(SCc2ccc(Cl)cc2)nc2c1c(=O)[nH]c(=O)n2C | 80% (inactive) | 76.7% (inactive) | 6.03% (inactive) | 70.7 | 76.7 | -4% (inactive) | 0.73% (inactive) |  |
| CC(=O)Nc1ccc2nc(-c3cccnc3)[nH]c2c1 |  | 80.7% (inactive) | -11.3% (inactive) | 92 | 80.7 | 3.51% (inactive) | 11.1% (inactive) | 98.6% (inactive) |
| COc1ccccc1N1CCN(Cc2nc(N)nc(Nc3ccc(C)c(Cl)c3)n2)CC1 | 104% (inactive) |  | -26.3% (inactive) | 65.1 | 38.8 | -1.3% (inactive) | -3.28% (inactive) |  |
| O=C(CNCCC1=CCCCC1)Nc1ccccc1N1CCCCC1 | 102% (inactive) |  | -5.31% (inactive) | 66.9 | 61.6 | -1.08% (inactive) | 6.51% (inactive) |  |
| CC(C)CC(OC(=O)c1cccs1)C(=O)NCc1ccco1 (stereo not given) |  | 80.6% (inactive) | -0.4% (inactive) | 81 | 80.6 | -7.6% (inactive) | -4.13% (inactive) | 103% (inactive) |
| COc1ccc(OC)c(N2Cc3cc(C)c(C)cc3C2)c1 |  | 95.3% (inactive) | 6.88% (inactive) | 88.4 | 95.3 | -6.97% (inactive) | 4.44% (inactive) | 114% (inactive) |
| Cc1cc(-n2c(C)cc(C(=O)CSc3nnnn3-c3ccc(Cl)cc3)c2C)no1 | 81.5% (inactive) |  | 4.86% (inactive) | 44.3 | 49.2 | -3.73% (inactive) | -5.56% (inactive) |  |
| Cc1ccc2[nH]c3c(c2c1)CN(C(=O)CN1CCN(c2cccc(C)c2C)CC1)CC3 | 79% (inactive) |  | -6.55% (inactive) | 37.6 | 31 | 0% (inactive) | 4.36% (inactive) |  |
| Cc1ccc(S(=O)(=O)N2CCCC2C(=O)OCc2ccco2)cc1 (stereo not given) |  | 77.2% (inactive) | 0.425% (inactive) | 76.8 | 77.2 | -6.58% (inactive) | -7.62% (inactive) | 96% (inactive) |
| O=C(NC1CC1)c1cccc(Nc2ccc(-c3ccc4c(c3)OCCO4)nn2)c1 | 76% (inactive) |  | -12% (inactive) | 61.2 | 49.1 | -0.81% (inactive) | -5.82% (inactive) |  |
| CC(=O)C1=C(C)NC(=O)NC1c1cccc(O)c1 (stereo not given) |  | 94.4% (inactive) | 8.07% (inactive) | 86.3 | 94.4 | -2.93% (inactive) | 0.16% (inactive) | 99.8% (inactive) |
| COc1ccc(Cl)c(N2CCN(CCCNC(=O)Nc3ccc(C)cc3)CC2)c1 | 98% (inactive) |  | -14.9% (inactive) | 60.3 | 45.4 | -5.34% (inactive) | -2.91% (inactive) |  |
| CCCOc1ccc(N2C(=O)CC(NCCCN3CCC(C(N)=O)CC3)C2=O)cc1 (stereo not given) |  | 88.6% (inactive) | -3.32% (inactive) | 91.9 | 88.6 | -1.97% (inactive) | 1.27% (inactive) | 121% (inactive) |
| CC1CCCCN1CCNS(=O)(=O)c1ccc2c(c1)oc(=O)n2C (stereo not given) |  | 108% (inactive) | 7.79% (inactive) | 99.9 | 108 | -6.13% (inactive) | -1.11% (inactive) | 87% (inactive) |
| COc1ccc(S(=O)(=O)N2CCN(Cc3ccc(Cl)cc3)CC2)cc1 |  | 97% (inactive) | 6.67% (inactive) | 90.3 | 97 | -0.4% (inactive) | -3.81% (inactive) | 90.7% (inactive) |
| Nc1nc(SCc2nc3scc(-c4cccs4)c3c(=O)[nH]2)n[nH]1 |  | 93.4% (inactive) | -3.9% (inactive) | 97.3 | 93.4 | -2.67% (inactive) | 0.32% (inactive) | 77.5% (inactive) |
| COC(=O)C1=C(C)N(c2ccc(C(=O)OC)cc2)C(=O)C1 |  | 88.8% (inactive) | 2.86% (inactive) | 86 | 88.8 | -0.39% (inactive) | 1.43% (inactive) | 86.9% (inactive) |
| O=S(=O)(c1ccc(Oc2ccc(-c3nnco3)cc2)nc1)N1CCC(Cc2ccccc2)CC1 | 109% (inactive) |  | -8.52% (inactive) | 60.4 | 51.9 | -4.11% (inactive) | -10.3% (inactive) |  |
| CNCCCC12CCC(c3ccccc31)c1ccccc12 |  | 70.1% (inactive) | 6.27% (inactive) | 63.8 | 70.1 |  |  | 77.4% (inactive) |
| COC(=O)Cc1c(C)nc2nc(-c3ccccc3)[nH]n2c1=O |  | 102% (inactive) | -4.13% (inactive) | 106 | 102 | 0.53% (inactive) | -5.56% (inactive) | 90.8% (inactive) |
